# Bioassay records as filed in PubChem BioAssay.
# The list is not random: actives were taken first. Their share in the collection is about 5.4%.
# MPTP inh – permeability transition pore inhibition; AID 602449; actives 1.4% (n = 360,000); inhibition, % at 10 µM; isolated mouse mitochondria, Ca2+ swelling absorbance, 30 min;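 active means inhibition of 50% or more, scaled per plate between neutral and stimulator controls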;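 further: 0% = DMSO wells given calcium and 100% = 1 mM EGTA wells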
# Beta apoptosis – beta cell apoptosis inhibition; INS-1E cytokine-induced death, ATP luminescence, 48 h; percent of positive-control rescue, neutral wells zero; protection from apoptosis, % (no concentration beside the values); actives 0.8% (n = 300,000); AID 435005;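 active means Every replicate reaches about 75%, or at least half do and their mean reaches it too, limit read from the data; inconclusive means At least half of replicates reach the limit but their mean does not; inactive means Under half of replicates reach the limit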;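 further: 0% = cytokine-treated negative control wells and 100% = positive control rescue; higher means more ATP so stronger rescue from cytokine killing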
# Mdm2 MdmX PPI – disrupts the human Mdm2-MdmX interaction; O15151+Q00987; inhibition, % at 8 µM; SaOS-2 split-luciferase Mdm2/MdmX complementation, luminescence; actives 3% (n = 330,000); AID 485346;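 active means inhibition of at least 50% at 8 µM in the primary screen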
# CSC inhib – cancer stem cell inhibition; AID 2717; inhibition, % at 7.5 µM; cancer stem cell-like cells viability, luminescence; actives 1.1% (n = 300,000); in the data active means inhibition above about 75%; inconclusive means no clear call, values can overlap the other calls; tested in HMLE shEcad cells
# Calb FLC – affects C. albicans growth with fluconazole | AID 1979 | growth inhibition, % (test concentration not listed) | actives 0.57% (n = 300,000) | C. albicans CaCi-2 (fluconazole-resistant clinical isolate) + fluconazole, Alamar Blue growth, 48 h;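 active means growth inhibition above about 58% in most replicates, limit read from the data, passing the limit was not always enough; inconclusive means exactly half the replicates above a set limit; inactive means most replicates below a set limit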;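 further: all wells also contain fluconazole at 8 µg/ml as a sub-toxic cotreatment; 0% = median of DMSO wells and 100% = median of geldanamycin control wells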
# SKKanGAS inh – blocks kanamycin growth of S. pyogenes SKKanGAS strain; actives 1.3% (n = 300,000); BacTiter-Glo, 6 h; inhibition, % at 7.5 µM;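 active means mean replicate score, as percent of positive control median, at least 50; inconclusive means mean below 50 but one replicate at or above 50; inactive means mean and every replicate below 50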;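 further: strain carries kanamycin resistance gene driven by streptokinase promoter and grows in 40 µg/ml kanamycin; loss of luminescence reflects streptokinase promoter inhibition or plain growth inhibition; 0% = median of DMSO wells and 100% = positive control at its reference dose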
# Starred values were filed as active, the others as inactive; ? = inconclusive; . = no result shown.
SMILES,MPTP inh,Beta apoptosis,Mdm2 MdmX PPI,CSC inhib,Calb FLC,SKKanGAS inh
CCOC(=O)c1[nH]c2ccc(F)cc2c1NC(=O)c1ccccc1C(=O)O,0,4,6,-14,85*,84*
COC(=O)C1C(=O)C2=C(CC1C)NC(=O)CC2c1cccc(C)c1 (configuration not stated),1,13,-7,101*,-2,1
Clc1ccccc1OCCCCn1ccnc1,-2,1,19,1,7,59*
CS(=O)(=O)c1ccc([C@@H](O)[C@@H](CF)NC(=O)C(Cl)Cl)cc1,1,22,5,-15,.,.
Cc1ccc2sc(NC(=O)C3CC3)nc2c1C,0,-4,-35,-18,4,3
Cc1ccc2c(c1)N(C(=O)CCC(=O)NCCCN1CCC(Cc3ccccc3)CC1)CCO2,21,99*,37,3,2,-2
Cn1cc(/C=C/C(=O)N2CCCC(C(=O)c3ccc(C(C)(C)C)cc3)C2)cn1 (configuration not stated),-1,7,9,63,4,-12
S=c1nc[nH]c2c1cnn2Cc1ccccc1,0,-3,15,-2,94*,12
Cc1cc(C(=O)N2CCc3ccccc32)ccc1[N+](=O)[O-],-2,.,.,.,.,.
O=C(N/N=C/C=C/c1ccccc1)C1CC1c1ccccc1 (configuration not stated),1,-8,19,-6,-6,-7
CC(C)(C)c1ccc(C(=O)Nc2ccc(Cl)cc2)cc1,0,5,-60,7,-2,-1
COc1ccc(Nc2nc(Nc3ccc(OC)cc3)nc(-n3[nH]c(=O)c(C)c3C)n2)cc1,0,7,28,9,1,87*
Cc1[nH]n(-c2ccccc2)c(=O)c1/C=N/NC(=O)COc1ccccc1[N+](=O)[O-],2,76*,36,13,-42,26
O=C(/C=C/c1ccccc1Cl)c1cccnc1,-1,-2,13,18,4,9
Cc1ccc(NC(=O)c2cnccn2)c(C)c1,2,3,3,-10,-5,2
CC(/C=C/c1ccccc1)=N/NC(=O)c1cccc(Br)c1,2,15,45,39,-19,87*
Cc1cccc(NC(=O)c2ccc(Cl)c(S(=O)(=O)N3CCc4ccccc43)c2)n1,-1,-5,27,26,.,.
CN(C)CCCN(C(=O)COc1ccc(Cl)cc1)c1nc2ccc(F)cc2s1,0,-2,13,-6,-7,3
O=C(O)c1ccccc1Nc1cc(Cl)c2nonc2c1[N+](=O)[O-],2,1,4,-10,26,7
O=C(C1=C[C@@H](C2CCCCC2)C[C@@H](OCc2ccc(CO)cc2)O1)N1CCN(Cc2ccc3c(c2)OCO3)CC1,-1,24,37,41,17,38
Cn1c(=O)c(C(=O)NNC(=O)c2ccccc2F)c(O)c2ccccc21,1,0,50,.,-14,61*
CC(C)(C)c1cc(N2CCOCC2)n2ncc(-c3ccc(Cl)cc3)c2n1,0,2,28,13,-6,3
COc1cc(NC(=O)c2cc(CC(C)C)on2)c(OC)cc1Cl,-2,-2,-5,-11,-3,-15
Clc1ccc(C2=C3CCCCn4c(-c5ccccc5)c[n+](c43)C2)cc1,6,-2,38,15,?,5
COC(=O)c1ccc(COC(=O)CNC(=O)c2ccc(-c3ccccc3)cc2)cc1,3,-2,3,-8,-6,-6
SMILES,MPTP inh,Beta apoptosis,Mdm2 MdmX PPI,CSC inhib,Calb FLC,SKKanGAS inh
COc1ccc(-n2cc(-c3ccc(OC(F)F)cc3)[n+]3c2CCCCC3)cc1,2,103*,-32,-9,-23,-9
COc1cccc(C(=O)NC(=S)Nc2ccccc2N2CCCCC2)c1,0,.,24,41,11,65*
CCCCCNCC(=O)Nc1cccc(C(=O)Nc2cccc(C(F)(F)F)c2)c1,8,32,39,93*,-15,5
C[C@H](CO)N1C[C@H](C)[C@@H](CN(C)S(=O)(=O)c2cccs2)Oc2ccc(NC(=O)C3CC3)cc2C1=O,-2,.,12,.,.,.
Cc1cc(C)cc(NS(=O)(=O)c2ccc3c(c2)c(=O)n(C)c(=O)n3C)c1,1,8,39,102*,-3,4
Cn1ncc(-c2ccno2)c1C(=O)O,-1,-3,21,-13,-5,-3
COc1cc(OC)cc(C(=O)Nc2cccc(-c3ccc(N4CCOCC4)nn3)c2)c1,4,9,40,.,0,55*
O=C(COC(=O)[C@H](Cc1c[nH]c2ccccc12)NC(=O)c1cccs1)NCc1ccccc1,0,-1,17,-4,0,9
Cc1cc(Cl)c(S(N)(=O)=O)cc1OCC(=O)NC1CCCCC1,1,-5,-3,4,-6,3
COc1cccc(NS(=O)(=O)c2ccc(OC)c(OC)c2)c1,-2,-1,21,-17,6,0
CCCc1ccc(C(=O)NNc2ccc(F)cc2)cc1,3,-10,26,94*,77*,1
Brc1cccc(OCCN2CCc3ccccc3C2)c1,0,2,7,84*,36,-4
COc1ccc(C(=O)Nc2cccc(-c3ccc(N4CCOCC4)nn3)c2)cc1,1,13,-47,.,20,52*
COC(=O)[C@]1(CC(C)C)N[C@H](c2ccc(-c3ccc4c(c3)OCO4)cc2)[C@@H]2C(=O)N(C)C(=O)[C@@H]21,0,-6,14,10,-7,0
CCOC(=O)c1cccc(C2=CC(=O)C[C@H](c3ccc(Cl)cc3)C2)c1,0,2,18,77*,.,.
O=C(CCC(=O)Nc1cc(C(F)(F)F)ccc1Cl)N/N=C\c1cc([N+](=O)[O-])ccc1O,5,40,49,16,-8,103*
Cc1ccc(NC(=O)Nc2cccc(C)n2)cc1,2,-4,-126,-15,-4,-6
CC(=O)c1c(C)[nH]c(C(=O)OCC(=O)N2CC(C)OC(C)C2)c1C (configuration not stated),0,-7,15,-1,1,6
CCOCCCNC(=O)/C(C#N)=C/c1cc(OC)c(O)c([N+](=O)[O-])c1,1,9,24,55,49,3
COc1ccccc1CNC(=O)c1ccc(NS(=O)(=O)c2cccs2)cc1,-1,-2,7,17,8,14
CC(=O)Nc1ccc(-c2csc(NC(=O)Cc3ccccc3F)n2)cc1,-1,-4,-9,90*,0,3
